Assay results taken from the supplement of paper PMC6555819.

tested on: PPARg DBDmut IVT, anti-PPARg (DBD mutation: PPARg1 K132A/R137A, NR concentration 270 nM); assay: PBM binding z-score (relative to random genomic background probes); higher = stronger binding; sequences stand for … in GC…GCGATTGACAGCGTAGAATGAAGG
Method in brief: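 Custom Agilent 4×180K protein-binding microarrays carried double-stranded probes, each with a 34-nt variable region. These regions held direct-repeat seeds, single-nucleotide variants, half-site ablations and random human genomic background sequences. Ligand-free nuclear receptor dimers were incubated on the arrays for 1 h, antibodies against each partner (one per run) detected binding, and scanned fluorescence was regression-normalized. Binding z-scores take the random background probes as reference.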

Sequence | PBM binding z-score
TCAGAGAGGTGAAGGTAACTCAGGTACGCAGTCG | -0.235
GGTAGTTGGTCAGTAAAAGGTCACACACCGGTCG | 0.24
GTACCAAGGTGAATAGTTCGTTGATGAGTAGGCG | 0.393
TCTATTAGTTGAATAGGGCAACCGAAACAGCGGA | 0.929
CAAACTAGGTCACAGAGCTCAAAGTCCGTGCGTA | 1.2
ATCTCTTGGTAACAAGTTCAGTGAAAGAGAGGAC | 1.13
TCAGACAGGTCAAGGTAACTCAGGTACGCAGTCG | 0.283
TCGAGTAGGTTAGTCGGGGCGTTCAGCCAACATA | -0.973
TCTGCTAGGTCAGTTGGTCAGCTCACGAGCTGCC | 0.713
AGAACGAGGGCACGCTGAGTTGATTGCAGAGTAG | 0.126
AGAACGAGGGCACGCTGAGTAGATAGCAGAGTAG | 0.195
ATATGTAGGTTACATCCGGGTCATTCCGGCTATG | 3.42
AGAACGCGGGCACGCTGAGTTGATAGCAGAGTAG | -1.15
TCTTGTAGATCAATAGAGGCTAAGAAAGTGCGCT | 0.266
CCTAGCAGGCCAATCTGGGTCACTGAAGGCTTGA | 0.356
CCTTACGGGTCACGAGGTTACAGCACGACGAGCG | 2.53
TCTTGTAGATCAGCAGGTGAAGAAAGCTGGCCAA | -0.252
ACTATTAGCTGACTTAGGGCAACCGATACGACGC | 1.38
AGAACGAGGGCAATGAGTTGATCGCACGGGTGGC | 0.015
TTACCAAGGTGAAGGTCGTCGATCCCTCTGTAGA | 0.108
CTCGAAAGGTCGGTTGAGGTGAATATACGGATAA | 0.349
CGTCCAAGGTCAAGGCTAGGTCAGTGAAAGCATT | -0.338
